Experimental findings from PubChem BioAssay are described below.

Where “and” joins values, the source holds several entries; their conditions need not be identical. Equal entries are not always repeated. Calls of active or inactive are those of the source. No rule for the calls is given here.

A short description of test [1]: liver-stage malaria parasite load reduction – cell-based, known kinase inhibitor set, luminescence, hepatoma host viability (AID 624392).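 Also: infected cells incubated roughly two days before readout.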 The note with it: Plasmodium liver stage in hepatoma cells, luciferase luminescence, concentration not given here; liver cell % of control: measured here: host liver cell viability; parasite % of control: stronger effect = lower value.
A short description of test [2]: altered dexamethasone sensitivity, NF-kB reporter, cell-based, luciferase, IL-1B stimulus (AID 624486).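 As to percent of negative control (+Dex): 100% = mean signal of vehicle control wells on the plate.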 The note with it: IL-1B + dexamethasone, luminescence; percent of negative control (+Dex): actives lie on both sides, concentration not given here; z-score: measured here: IL-1B alone, no Dex.
The target of test [3] is Cellular tumor antigen p53 (Homo sapiens) (UniProt P04637). Briefly: GFP-p53 level modulators in HPV16+ cells – imaging, known kinase inhibitor set, EGFP/DsRed ratio (AID 1053116).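 Also: cells exposed to compounds for 24 h at 37 °C before reading.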 The note with it: GFP-p53 stability, stronger effect = higher value; EGFP object count: measured here: GFP-p53 positive objects count.
Cellular tumor antigen p53 (Homo sapiens), sequence (P04637 whole entry, looked up): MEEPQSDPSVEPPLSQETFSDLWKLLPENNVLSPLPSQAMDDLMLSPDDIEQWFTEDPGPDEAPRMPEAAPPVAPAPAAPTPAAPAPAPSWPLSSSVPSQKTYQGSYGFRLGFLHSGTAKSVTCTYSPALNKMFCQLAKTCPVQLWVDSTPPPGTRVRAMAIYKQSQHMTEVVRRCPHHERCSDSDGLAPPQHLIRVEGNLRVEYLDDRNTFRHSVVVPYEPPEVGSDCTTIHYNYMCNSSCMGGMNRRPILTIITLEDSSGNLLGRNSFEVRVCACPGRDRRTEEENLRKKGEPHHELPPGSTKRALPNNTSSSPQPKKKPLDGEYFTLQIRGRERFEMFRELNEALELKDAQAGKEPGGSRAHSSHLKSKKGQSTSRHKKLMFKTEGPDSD
A short description of test [4]: inducers of IRF3 signaling, differentiated THP-1 – cell-based, PMA-stimulated THP-1, luminescence (AID 1053176). Conditions: PMA-differentiated THP-1, IRF3 reporter luminescence; stronger effect = higher value.

As to `O=C1Nc2ccc(F)c3c(OCCO)cc(-c4ccc[nH]4)c1c23`, in test [1], the liver cell % of control worked out at 83.9% and the parasite % of control was 52.1% (inactive). For the same compound, in test [2], the percent of negative control (+Dex) is 105% (inactive) and the z-score came to 1.54. Besides, in test [3], the EGFP object count was 6 and the EGFP/DsRed ratio was 0.192 (inactive). Further, the fraction signal in test [4] is -0.016 (inactive).
On to `Cc1cccc2c(C3=C(c4cn(C)c5ccccc45)C(=O)NC3=O)cn(C)c12`, for which, in test [1], the liver cell % of control was 91.7% and the parasite % of control was 45.3% (inactive). Also, in test [2], the percent of negative control (+Dex) was 98.5% (inactive) and the z-score was -1.08. In addition, in test [3], the EGFP object count is 24 and the EGFP/DsRed ratio was 0.241 (inactive). The fraction signal in test [4] was -0.0115 (inactive).
`OCCn1c(-c2ccncc2)c(-c2ccc(F)cc2)c2ncccc21`: in test [1], the liver cell % of control worked out at 114% and the parasite % of control was 46% (inactive). In addition, in test [2], the percent of negative control (+Dex) was 99.5% (inactive) and the z-score was 0.305. Further, in test [3], the EGFP object count came to 5.5 and the EGFP/DsRed ratio is 0.119 (inactive). The fraction signal in test [4] is -0.0135 (inactive).
On to `Cn1cc(C2=C(c3cn(C)c4ccc(N)cc34)C(=O)NC2=O)c2ccccc21`, for which, in test [1], the liver cell % of control turned out to be 95.1% and the parasite % of control is 36.7% (inactive). Moreover, in test [2], the percent of negative control (+Dex) was 98% (inactive) and the z-score turned out to be 0.385. Further, in test [3], the EGFP object count is 11 and the EGFP/DsRed ratio was 0.25 (inactive). For the same compound, in test [4], the fraction signal was -0.0115 (inactive).
`O=C1NC(=NCc2ccccn2)SC1=Cc1ccc2ncccc2c1`: in test [1], the liver cell % of control is 105% and the parasite % of control was 37.5% (inactive). Also, in test [2], the percent of negative control (+Dex) is 94% (inactive) and the z-score was found to be 0.165. Also, in test [3], the EGFP object count turned out to be 6.5 and the EGFP/DsRed ratio is 0.264 (inactive). Also, the fraction signal in test [4] is 0.01 (inactive).
Regarding `CCc1c(C)nc2sc3c(N)ncnc3c2c1C`, in test [1], the liver cell % of control was 221% and the parasite % of control was 5.86% (inactive). For the same compound, in test [2], the percent of negative control (+Dex) is 53.5% (active) and the z-score was -4.42. Further, in test [3], the EGFP object count turned out to be 3.5 and the EGFP/DsRed ratio is 0.129 (inactive). For the same compound, the fraction signal in test [4] was -0.001 (inactive).
Take `COc1cc[nH]c1C=C1C(=O)Nc2ccc(F)c(I)c21`: in test [1], the liver cell % of control turned out to be 98.3% and the parasite % of control was 40.2% (inactive). For the same compound, in test [2], the percent of negative control (+Dex) is 98% (inactive) and the z-score is 0.98. For the same compound, in test [3], the EGFP object count came out at 46 and the EGFP/DsRed ratio was 0.596 (inactive). In test [4], the fraction signal is 0.0015 (inactive).
Take `Cn1c(=O)c(-c2ccccc2Cl)cc2cnc(NC3CCOCC3)nc21`: in test [1], the liver cell % of control turned out to be 100% and the parasite % of control is 252% (inactive). Moreover, in test [2], the percent of negative control (+Dex) was 93% (inactive) and the z-score is -0.175. Also, in test [3], the EGFP object count is 1 and the EGFP/DsRed ratio was 0.00654 (inactive). Besides, the fraction signal in test [4] is -0.0055 (inactive).
For the compound `COCC(N=C1NC(=O)C(=Cc2ccc3ncccc3c2)S1)c1ccccc1` (stereo not given), in test [1], the liver cell % of control was found to be 98.8% and the parasite % of control is 49.5% (inactive). In test [2], the percent of negative control (+Dex) was 98% (inactive) and the z-score amounted to 0.145. In test [3], the EGFP object count came to 6.5 and the EGFP/DsRed ratio is 0.249 (inactive). Besides, the fraction signal in test [4] is -0.005 (inactive).
With `Nc1c(C(=O)c2cccc(-c3ccncc3)c2)cnn1-c1ccc(F)cc1`, in test [1], the liver cell % of control came out at 101% and the parasite % of control was 36.5% (inactive). In test [2], the percent of negative control (+Dex) was 95.5% (inactive) and the z-score worked out at 0.895. For the same compound, in test [3], the EGFP object count was 2 and the EGFP/DsRed ratio is 0.219 (inactive). In test [4], the fraction signal was -0.003 (inactive).
With `Cn1cc(C2=C(c3cn(C)c4ccccc34)C(=O)NC2=O)c2ccccc21`, in test [1], the liver cell % of control was found to be 115% and the parasite % of control is 66.6% (inactive). In addition, in test [2], the percent of negative control (+Dex) was 110% (inactive) and the z-score is -0.485. Moreover, in test [3], the EGFP object count turned out to be 25.5 and the EGFP/DsRed ratio is 0.17 (inactive). Further, in test [4], the fraction signal was -0.001 (inactive).
`CN1CCN(CC#Cc2cccc(C(=O)c3cnn(-c4ccc(F)cc4)c3N)c2)CC1`: in test [1], the liver cell % of control was found to be 96.5% and the parasite % of control is 46.3% (inactive). Besides, in test [2], the percent of negative control (+Dex) was 104% (inactive) and the z-score was 0.495. In test [3], the EGFP object count is 3.5 and the EGFP/DsRed ratio is 0.0523 (inactive). Also, the fraction signal in test [4] is 0.0015 (inactive).
In the case of `CCNC(=O)C1CCCN2C(=O)CCC(NC(=O)C(Cc3ccc(OP(=O)(O)O)cc3)NC(C)=O)C(=O)N12` (stereo not given), in test [1], the liver cell % of control was 95% and the parasite % of control was 44.7% (inactive). In addition, in test [2], the percent of negative control (+Dex) was 102% (inactive) and the z-score is 0.145. Further, in test [3], the EGFP object count amounted to 6 and the EGFP/DsRed ratio was 0.215 (inactive). The fraction signal in test [4] is -0.0005 (inactive).
In the case of `CC(CS(C)(=O)=O)Nc1ncc2cc(Oc3ccc(F)cc3F)c(=O)n(C)c2n1` (stereo not given), in test [1], the liver cell % of control is 125% and 102%; the parasite % of control is 49.1% (inactive) and 48.7% (inactive). In test [2], the percent of negative control (+Dex) was 99.5% (inactive) and 101% (inactive); the z-score is 0.115 and 0.87. In addition, in test [3], the EGFP object count was 5.5 and 3.5; the EGFP/DsRed ratio was 0.387 (inactive) and 0.111 (inactive). Moreover, in test [4], the fraction signal was -0.005 (inactive) and -0.0115 (inactive).
Regarding `Cc1nc2sc3c(N)ncnc3c2c(C)c1C`, in test [1], the liver cell % of control was found to be 140% and the parasite % of control was 42% (inactive). Further, in test [2], the percent of negative control (+Dex) is 77.5% (inactive) and the z-score is -1.64. In test [3], the EGFP object count was 5 and the EGFP/DsRed ratio was 0.308 (inactive). Further, the fraction signal in test [4] is -0.003 (inactive).
For the compound `Nc1c(C(=O)c2cccc(C(O)CO)c2)cnn1-c1ccc(F)cc1` (stereo not given), in test [1], the liver cell % of control turned out to be 101% and the parasite % of control is 60.5% (inactive). In test [2], the percent of negative control (+Dex) is 110% (inactive) and the z-score came to 1.48. In test [3], the EGFP object count is 4.5 and the EGFP/DsRed ratio is 0.197 (inactive). Also, the fraction signal in test [4] is 0.0035 (inactive).
On to `CC(=O)N[C@H](Cc1ccc(OP(=O)(O)O)cc1)C(=O)N[C@@H]1CCC(=O)N2CCC[C@@H](C(=O)N[C@H]3CCc4ccccc43)N2C1=O`, for which, in test [1], the liver cell % of control stood at 122% and the parasite % of control is 61.5% (inactive). Moreover, in test [2], the percent of negative control (+Dex) was 95.5% (inactive) and the z-score came out at 0.9. In test [3], the EGFP object count worked out at 6 and the EGFP/DsRed ratio is 0.211 (inactive). Besides, in test [4], the fraction signal is -0.003 (inactive).
Regarding `Cn1c(=O)c(Oc2ccccc2F)cc2cnc(NC3CCOCC3)nc21`, in test [1], the liver cell % of control turned out to be 116% and the parasite % of control is 49.5% (inactive). Further, in test [2], the percent of negative control (+Dex) is 107% (inactive) and the z-score amounted to 0.09. Further, in test [3], the EGFP object count amounted to 7 and the EGFP/DsRed ratio is 0.313 (inactive). The fraction signal in test [4] is 0.001 (inactive).
With `COc1cccc(C2=C(c3cn(C)c4cc(C)ccc34)C(=O)NC2=O)c1`, in test [1], the liver cell % of control is 112% and the parasite % of control is 29% (inactive). In test [2], the percent of negative control (+Dex) was 98.5% (inactive) and the z-score was -1.5. Moreover, in test [3], the EGFP object count was found to be 24 and the EGFP/DsRed ratio was 0.336 (inactive). Further, in test [4], the fraction signal was -0.005 (inactive).
Regarding `CON=C1NC(=O)C(=Cc2ccc3ncccc3c2)S1`, in test [1], the liver cell % of control came out at 89.4% and the parasite % of control is 71.6% (inactive). Moreover, in test [2], the percent of negative control (+Dex) was 113% (inactive) and the z-score amounted to 2.23. Also, in test [3], the EGFP object count was 3.5 and the EGFP/DsRed ratio is 0.0939 (inactive). Further, the fraction signal in test [4] is -0.005 (inactive).
